# From ChEMBL document CHEMBL3988442, “University of Dundee, Small-Polar-MMV Screening Library” (2021)
# For some of these results: Measured potencies and affinities stand elsewhere.
# What was measured:
# Design in all cases: scale not given: direction of the effect not stated beside the values
# [1] = molecular target: Protein translocase subunit SecA (Escherichia coli (strain K12)) (UniProt P10408); test: Assay to Identify E. coli SecA ATPase Inhibitors; assay type: functional; details: 30 µM
# [2] = molecular target: T1, Ubiquitin-activating enzyme e1, putative (Leishmania donovani (strain BPK282A1)) (UniProt E9BSI1); test: Leishmania donovani Ubiquitin Activating Enzyme (LdE1); assay type: functional; details: 30 µM
# T1 sequence (whole entry): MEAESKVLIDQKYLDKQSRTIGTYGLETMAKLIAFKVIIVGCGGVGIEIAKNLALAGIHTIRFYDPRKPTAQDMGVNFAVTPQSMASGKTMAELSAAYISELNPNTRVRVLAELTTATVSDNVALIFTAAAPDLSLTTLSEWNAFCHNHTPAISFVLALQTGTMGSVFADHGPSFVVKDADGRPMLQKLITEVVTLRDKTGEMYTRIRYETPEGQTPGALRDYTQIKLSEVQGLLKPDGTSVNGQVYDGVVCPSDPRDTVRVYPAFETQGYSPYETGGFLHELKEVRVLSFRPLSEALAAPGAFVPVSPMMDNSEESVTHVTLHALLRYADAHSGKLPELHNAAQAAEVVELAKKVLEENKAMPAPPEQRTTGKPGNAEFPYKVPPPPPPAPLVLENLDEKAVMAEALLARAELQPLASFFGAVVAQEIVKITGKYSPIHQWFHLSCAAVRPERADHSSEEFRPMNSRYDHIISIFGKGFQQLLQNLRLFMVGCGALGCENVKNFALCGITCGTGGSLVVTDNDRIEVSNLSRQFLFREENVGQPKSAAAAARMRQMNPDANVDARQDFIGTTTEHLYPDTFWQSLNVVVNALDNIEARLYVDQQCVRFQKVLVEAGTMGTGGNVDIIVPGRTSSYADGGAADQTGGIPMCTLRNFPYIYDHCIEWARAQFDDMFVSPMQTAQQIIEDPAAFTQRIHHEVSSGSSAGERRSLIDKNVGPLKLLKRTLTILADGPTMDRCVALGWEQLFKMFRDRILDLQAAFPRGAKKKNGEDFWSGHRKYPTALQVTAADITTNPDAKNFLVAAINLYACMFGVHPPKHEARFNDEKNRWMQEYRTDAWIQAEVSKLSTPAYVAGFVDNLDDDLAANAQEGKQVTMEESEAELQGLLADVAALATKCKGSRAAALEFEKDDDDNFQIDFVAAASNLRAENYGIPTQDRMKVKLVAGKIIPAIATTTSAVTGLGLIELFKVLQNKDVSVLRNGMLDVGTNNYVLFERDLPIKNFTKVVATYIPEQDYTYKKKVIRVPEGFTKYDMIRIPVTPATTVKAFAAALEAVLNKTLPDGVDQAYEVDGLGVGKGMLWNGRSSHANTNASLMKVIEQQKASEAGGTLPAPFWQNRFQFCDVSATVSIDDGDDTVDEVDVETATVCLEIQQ
# [3] = molecular target: AMP-activated protein kinase, AMPK (Homo sapiens) (UniProt P54646+O43741+P54619+Q9UGJ0+Q9Y478+Q13131+Q9UGI9); test: AMP-dependent Kinase enzyme assay. An in vitro enzyme assay that detects ADP turnover that is directly proportional to AMPK activity. This uses naive AMPK that is activated during the assay with MK-8722; assay type: functional; details: 30 µM
# [4] = molecular target: Sialic acid-binding Ig-like lectin 9 (Homo sapiens) (UniProt Q9Y336); test: Hs-Siglec9 ALPHAscreen SOP 20170721; details: 10 µM
# Trypanosoma cruzi = test: Trypanosoma cruzi phosphomannomutase and mannose-1-phosphate guanylyltransferase assay; assay type: functional; details: 10 µM
# [5] = molecular target: T2, Arginase-2, mitochondrial (Homo sapiens) (UniProt P78540); test: in vitro enzyme assay to detect the production of urea directly proportional to the activity of Arginase II; assay type: functional; details: 33.3 µM; also: in the data most compounds retested in dose-response had high values
# T2 sequence (whole entry): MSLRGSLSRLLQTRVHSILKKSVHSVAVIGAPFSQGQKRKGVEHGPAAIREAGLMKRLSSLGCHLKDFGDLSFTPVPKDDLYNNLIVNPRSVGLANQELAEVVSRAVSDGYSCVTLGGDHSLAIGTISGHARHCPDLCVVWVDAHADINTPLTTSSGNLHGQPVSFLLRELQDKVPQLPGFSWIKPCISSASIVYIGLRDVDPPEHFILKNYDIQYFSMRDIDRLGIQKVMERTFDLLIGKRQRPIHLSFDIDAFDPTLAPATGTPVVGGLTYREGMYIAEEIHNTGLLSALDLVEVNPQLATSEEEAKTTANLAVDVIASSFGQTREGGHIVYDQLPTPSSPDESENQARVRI
# [6] = molecular target: T3, Proteasome subunit beta (Trypanosoma cruzi) (UniProt O96673); test: Trypanosoma cruzi proteasome chymotrypsin-like activity (TcProtChymo) assay.; also: in the data most compounds retested in dose-response had high values; assay type: functional; details: 9.37 µM
# T3 sequence (whole entry): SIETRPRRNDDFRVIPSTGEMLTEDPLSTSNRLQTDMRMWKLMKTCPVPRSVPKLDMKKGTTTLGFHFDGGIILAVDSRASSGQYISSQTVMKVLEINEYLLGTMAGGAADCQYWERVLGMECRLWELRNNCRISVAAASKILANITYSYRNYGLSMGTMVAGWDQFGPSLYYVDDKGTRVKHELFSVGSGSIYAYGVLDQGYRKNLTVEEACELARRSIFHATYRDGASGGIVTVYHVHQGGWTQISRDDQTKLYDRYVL
# Homo sapiens = species: Homo sapiens; test: To identify inhibition of the IFN signalling (Jak-Stat) pathway via expression of an eGFP reporter gene under the control of an IFN-stimulated response element (ISRE) containing MxA promoter.; assay type: functional; details: 30 µM
# [7] = molecular target: T4, Tyrosyl-tRNA synthetase, putative (Trypanosoma cruzi (strain CL Brener)) (UniProt Q4DSP6); test: Trypanosoma cruzi tyrosyl tRNA synthetase (TcYRS) _High Tyrosine SOP; assay type: functional; details: 30 µM; also: in the data most compounds retested in dose-response had high values
# T4 sequence (whole entry): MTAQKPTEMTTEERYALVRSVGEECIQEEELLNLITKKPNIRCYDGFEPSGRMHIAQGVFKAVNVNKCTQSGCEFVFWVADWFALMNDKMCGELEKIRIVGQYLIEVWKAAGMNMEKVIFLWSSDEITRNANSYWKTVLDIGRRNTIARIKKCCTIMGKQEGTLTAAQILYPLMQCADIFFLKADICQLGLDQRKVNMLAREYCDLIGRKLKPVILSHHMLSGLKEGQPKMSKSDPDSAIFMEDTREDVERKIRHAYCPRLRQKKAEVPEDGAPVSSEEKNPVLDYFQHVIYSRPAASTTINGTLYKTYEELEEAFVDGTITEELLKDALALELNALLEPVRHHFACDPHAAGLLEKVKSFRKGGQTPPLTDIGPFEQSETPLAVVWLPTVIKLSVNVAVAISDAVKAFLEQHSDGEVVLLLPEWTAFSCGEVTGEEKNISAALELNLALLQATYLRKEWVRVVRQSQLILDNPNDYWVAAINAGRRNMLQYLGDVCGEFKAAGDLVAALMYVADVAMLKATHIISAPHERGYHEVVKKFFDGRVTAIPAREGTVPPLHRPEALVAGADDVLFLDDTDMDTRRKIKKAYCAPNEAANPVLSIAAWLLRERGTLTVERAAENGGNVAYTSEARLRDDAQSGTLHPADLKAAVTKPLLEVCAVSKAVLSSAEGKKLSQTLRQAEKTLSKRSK
# [8] = molecular target: T4, Tyrosyl-tRNA synthetase, putative (Trypanosoma cruzi (strain CL Brener)); test: Trypanosoma cruzi tyrosyl tRNA synthetase (TcYRS) SOP; assay type: functional; details: 30 µM
# [9] = molecular target: Chromo domain-containing protein 1 (Saccharomyces cerevisiae (strain ATCC 204508 / S288c) (Baker's yeast)) (UniProt P32657); test: ScCHD-1 Enzyme Inhibition Assay; assay type: functional; details: 30 µM; also: in the data most compounds retested in dose-response had high values
# Chain of Chromo domain-containing protein 1 (Saccharomyces cerevisiae (strain ATCC 204508 / S288c) (Baker's yeast)) (P32657 whole entry, the tested form may be a part): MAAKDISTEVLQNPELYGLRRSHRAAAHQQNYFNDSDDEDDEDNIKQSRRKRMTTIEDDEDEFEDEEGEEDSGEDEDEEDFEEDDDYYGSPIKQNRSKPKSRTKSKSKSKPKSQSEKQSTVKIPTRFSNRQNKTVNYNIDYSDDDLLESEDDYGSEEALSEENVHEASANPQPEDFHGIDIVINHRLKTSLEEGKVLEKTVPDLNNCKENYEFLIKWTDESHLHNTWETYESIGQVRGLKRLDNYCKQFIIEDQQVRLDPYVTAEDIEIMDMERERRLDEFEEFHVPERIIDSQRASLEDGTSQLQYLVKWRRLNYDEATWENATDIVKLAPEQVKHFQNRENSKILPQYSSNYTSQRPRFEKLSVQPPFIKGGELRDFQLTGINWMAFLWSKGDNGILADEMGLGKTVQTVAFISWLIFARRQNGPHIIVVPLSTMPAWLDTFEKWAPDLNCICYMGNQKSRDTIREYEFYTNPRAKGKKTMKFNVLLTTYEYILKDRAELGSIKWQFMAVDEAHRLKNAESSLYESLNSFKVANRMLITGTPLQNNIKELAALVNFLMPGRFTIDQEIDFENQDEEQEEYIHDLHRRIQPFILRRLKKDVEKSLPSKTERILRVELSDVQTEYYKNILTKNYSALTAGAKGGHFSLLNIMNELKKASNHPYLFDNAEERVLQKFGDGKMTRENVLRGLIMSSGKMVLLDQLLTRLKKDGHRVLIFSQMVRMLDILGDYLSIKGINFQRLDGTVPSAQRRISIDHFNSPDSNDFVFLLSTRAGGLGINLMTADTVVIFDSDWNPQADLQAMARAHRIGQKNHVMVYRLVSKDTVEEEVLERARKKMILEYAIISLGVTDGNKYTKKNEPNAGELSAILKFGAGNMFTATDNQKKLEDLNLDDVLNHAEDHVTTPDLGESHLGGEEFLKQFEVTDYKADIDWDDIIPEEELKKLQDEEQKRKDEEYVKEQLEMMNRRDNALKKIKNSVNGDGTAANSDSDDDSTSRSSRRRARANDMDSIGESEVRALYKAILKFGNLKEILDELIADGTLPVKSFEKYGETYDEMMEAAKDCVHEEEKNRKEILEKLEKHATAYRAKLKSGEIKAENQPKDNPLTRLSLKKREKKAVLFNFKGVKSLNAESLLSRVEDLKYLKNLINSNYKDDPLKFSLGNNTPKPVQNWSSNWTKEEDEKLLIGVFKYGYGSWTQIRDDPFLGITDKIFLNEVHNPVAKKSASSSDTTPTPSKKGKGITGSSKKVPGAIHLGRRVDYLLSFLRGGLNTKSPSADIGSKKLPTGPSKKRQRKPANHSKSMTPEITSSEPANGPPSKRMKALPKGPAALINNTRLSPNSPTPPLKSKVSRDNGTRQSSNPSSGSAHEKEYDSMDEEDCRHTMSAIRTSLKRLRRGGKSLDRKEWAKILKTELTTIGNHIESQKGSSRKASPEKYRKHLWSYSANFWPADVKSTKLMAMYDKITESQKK
# Chain of Protein translocase subunit SecA (Escherichia coli (strain K12)) (P10408 whole entry): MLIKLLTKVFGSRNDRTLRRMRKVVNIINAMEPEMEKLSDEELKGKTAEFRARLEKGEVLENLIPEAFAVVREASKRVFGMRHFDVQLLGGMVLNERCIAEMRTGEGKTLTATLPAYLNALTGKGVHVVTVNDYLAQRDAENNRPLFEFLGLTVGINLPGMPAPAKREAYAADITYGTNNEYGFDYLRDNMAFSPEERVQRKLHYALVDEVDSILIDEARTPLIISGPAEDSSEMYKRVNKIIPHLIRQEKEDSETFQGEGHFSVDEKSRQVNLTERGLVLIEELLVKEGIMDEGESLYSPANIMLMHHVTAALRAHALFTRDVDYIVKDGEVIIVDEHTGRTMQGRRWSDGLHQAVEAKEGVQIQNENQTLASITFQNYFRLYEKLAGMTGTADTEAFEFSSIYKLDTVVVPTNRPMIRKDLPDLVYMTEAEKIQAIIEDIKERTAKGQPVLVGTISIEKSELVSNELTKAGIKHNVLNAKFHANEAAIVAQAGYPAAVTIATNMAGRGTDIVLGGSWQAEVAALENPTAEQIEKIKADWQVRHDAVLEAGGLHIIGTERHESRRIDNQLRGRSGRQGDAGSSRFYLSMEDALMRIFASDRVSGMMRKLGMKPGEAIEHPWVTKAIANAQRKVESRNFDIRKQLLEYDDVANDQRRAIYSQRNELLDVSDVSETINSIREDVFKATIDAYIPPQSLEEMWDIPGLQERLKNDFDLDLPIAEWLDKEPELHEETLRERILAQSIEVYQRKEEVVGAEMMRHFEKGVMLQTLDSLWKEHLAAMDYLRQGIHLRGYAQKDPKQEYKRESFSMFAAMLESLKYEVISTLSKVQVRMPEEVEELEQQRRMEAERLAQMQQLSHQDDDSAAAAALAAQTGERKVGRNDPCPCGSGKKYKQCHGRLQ
# Chain of Sialic acid-binding Ig-like lectin 9 (Homo sapiens) (Q9Y336 whole entry): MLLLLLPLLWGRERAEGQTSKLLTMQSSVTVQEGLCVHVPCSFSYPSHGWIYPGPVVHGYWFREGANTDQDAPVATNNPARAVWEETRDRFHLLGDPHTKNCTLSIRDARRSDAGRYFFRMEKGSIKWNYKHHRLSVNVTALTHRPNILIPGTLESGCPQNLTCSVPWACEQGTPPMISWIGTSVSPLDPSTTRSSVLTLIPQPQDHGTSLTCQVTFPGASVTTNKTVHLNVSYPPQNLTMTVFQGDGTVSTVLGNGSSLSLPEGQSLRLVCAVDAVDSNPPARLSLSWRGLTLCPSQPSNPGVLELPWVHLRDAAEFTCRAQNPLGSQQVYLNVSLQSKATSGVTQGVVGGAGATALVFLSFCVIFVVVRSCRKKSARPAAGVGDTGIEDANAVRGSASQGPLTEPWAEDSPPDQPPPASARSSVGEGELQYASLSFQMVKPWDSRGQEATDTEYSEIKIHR
SMILES,Percent Effect [1] [%],Percent Effect [2] [%],Percent Effect [3] [%],Percent Effect [4] [%],Percent Effect (Trypanosoma cruzi) [%],Percent Effect [5] [%],Percent Effect [6] [%],Percent Effect (Homo sapiens) [%],Percent Effect [7] [%],Percent Effect [8] [%],Percent Effect [9] [%]
Cc1cnc(N2C[C@H]3C[C@H](C(=O)N(C)C)[C@@H](C2)O3)nc1,-4.03,-5.33,5.45,-2.75,6.76,-46.1,1.54,-13.3,-1.04,0,-3.12
O=c1[nH]c2nc(N3CCSCC3)ncc2c(=O)n1-c1cccc(F)c1,-3.04,7.89,7.15,-1.69,-1.46,5.92,15.4,9.74,3.19,10.4,-0.88
CS(=O)(=O)N1C[C@@H]2CC[C@H](C1)N(Cc1cscn1)C2=O,-4.04,11,-5.85,7.01,6.35,-4.39,9.85,3.89,6.25,18.5,-6.64
COCCN1CCN(C(C)C(=O)Nc2ccnn2C(C)C)CC1 (stereo not given),-4.97,2.7,2.76,0.97,-1.95,0.417,7.35,-1.59,4.95,1.22,-1.09
NC(=O)c1cccc(CC2CCN(C(=O)CCCN3CCOCC3)C2)c1 (stereo not given),-2.51,-2.74,4.39,-12.6,-1.18,-2.27,-3.02,6.37,2.15,2.5,-1.16
O=C(c1ccc(F)cc1)N1C[C@@H]2OCCN(c3ncccn3)[C@@H]2C1,-5.16,5.33,3.73,9.86,-5.02,-19.9,5.98,-2.35,2.08,15,-9.01
CCn1cnnc1C1CCN(C(=O)c2cnc(C3CC3)s2)CC1,-2.76,17.7,-5.9,9.8,0.85,-2.28,3.52,-10.4,6.4,13.9,-4.8
CC(=O)N1CCCC1c1ccc(-c2c(C)noc2C)cn1 (stereo not given),0.953,-4.05,8.36,2.83,-3.56,6.26,4.52,5.24,-1.07,-3.9,3.24
Cc1ccc(N2CC[C@H]3OCC[C@@]3(C(=O)NC(C)C)C2)nn1,-2.37,2.7,-2.16,0.317,2.15,16.7,6.85,4.31,6.93,18.3,-5.52
CC(C)(C)c1cnc(CN2CCC[C@H]2CO)o1,-1.75,-5.2,4.08,12.3,5.62,-0.712,-1.01,-3.74,7.77,9.76,-5.64
Cn1c(Cn2ccnc2)nnc1C1CCN(C(=O)C2(C)CC2)CC1,-1.61,11,-0.77,4.51,-2.98,-4.39,21,17,5.21,18.5,-5.12
O=C(c1ccccn1)N1CCCC(c2nccn2CC2CCC2)C1 (stereo not given),-7.93,0,-15.1,2.39,-2.35,-2.27,3.37,7.95,0,0,-2.91
CCOC(CC)C(=O)NCCC(=O)N1CCN(c2ccccn2)CC1 (stereo not given),-3.95,2.63,4.4,4.32,3.99,-8.28,6.23,-5.03,2.13,5.2,0.201
Cc1ncsc1C(=O)NCCSCCCO,1.26,16.2,-5.95,-2.14,1.02,-1.29,15.4,-0.639,4.95,15.8,-4.16
CC(=O)N1C[C@H](NC(=O)c2cscn2)[C@@H]2OCCC[C@@H]21,-1.76,10.8,2.39,-9.14,-5.38,7.33,23.2,-9.35,-1.08,10.3,-0.517
CC(c1ccc(F)c(F)c1)N1CCN(Cc2nccn2C)CC1 (stereo not given),0.457,20.8,-8.62,5.23,-7.68,5.69,8.62,40.9,-5.83,-2.44,-9.27
Cc1cc(C)cc(OCCC(=O)N2CCCC(n3cncn3)C2)c1 (stereo not given),-0.911,-8.11,0.29,4.17,8.08,-5.73,-5.21,4.81,0,3.66,1.95
CC(c1ccco1)N(C)Cc1nc2c(cnn2C)c(=O)[nH]1 (stereo not given),-2.49,24.3,-5.7,5.24,3.44,2.77,15.1,11.7,-8.91,28.1,-9.16
Cc1nn(C)c(C)c1NC(=O)CN1CCc2c(nc(C(C)C)n2C)C1,-0.874,8.11,-7.75,18.4,7.34,12.9,7.93,22.8,5.82,14.6,-2.17
O=C(c1nc(-c2ccc3cc[nH]c3c2)no1)N1CCCC1,-4.98,-12,2.17,2.62,5.11,-3.7,11.7,-6.53,0,-2.56,-3.18
